Screening data deposited in PubChem BioAssay by National Center for Advancing Translational Sciences (NCATS).
Only some compounds are listed: those with a hit (about 7.5% of all), similar ones and a draw of the others.
FLuc counter: qHTS profiling assay for firefly luciferase inhibitor/activator using purifed enzyme and Km concentrations of substrates (counterscreen for miR-21 project) | purified FLuc, Km substrates, luminescence inhibition | AID 588342, 2011 | Potency, µM (doses to about 57.5 µM), usual class: inhibitors | actives 6.9% (n = 360,000); further: nearly all actives have a fitted effect of over 55% in size
Target sequence (P08659 whole entry, looked up): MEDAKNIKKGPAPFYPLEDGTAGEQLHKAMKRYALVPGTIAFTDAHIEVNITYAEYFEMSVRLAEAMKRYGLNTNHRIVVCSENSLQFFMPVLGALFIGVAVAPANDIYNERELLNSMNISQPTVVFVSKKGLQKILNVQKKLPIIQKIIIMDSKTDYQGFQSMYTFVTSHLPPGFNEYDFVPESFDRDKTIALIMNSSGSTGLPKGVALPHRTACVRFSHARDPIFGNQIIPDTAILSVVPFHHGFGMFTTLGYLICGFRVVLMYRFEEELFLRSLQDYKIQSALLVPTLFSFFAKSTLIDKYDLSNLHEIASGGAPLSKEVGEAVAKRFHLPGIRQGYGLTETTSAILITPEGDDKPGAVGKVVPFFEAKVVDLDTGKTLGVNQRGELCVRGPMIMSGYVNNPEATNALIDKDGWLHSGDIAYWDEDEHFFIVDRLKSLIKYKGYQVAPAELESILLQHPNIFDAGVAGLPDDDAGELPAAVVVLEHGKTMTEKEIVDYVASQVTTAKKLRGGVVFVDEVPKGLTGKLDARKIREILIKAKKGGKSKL
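Biochemical qHTS of compounds, final roughly 60 µM downward over six points, against 10 nM purified firefly luciferase using Km concentrations of substrates (10 uM D-luciferin, 10 uM ATP) in Tris acetate pH 7.5 buffer; luminescence output.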
Luc counter: Counterscreen for Luciferase (Kinase-Glo TM) Inhibition. Luciferin 4-monooxygenase (Photuris pensylvanica), Q27757. Kinase-Glo luciferase, ATP luminescence, 8 min. Potency, µM (titrated, usually from 38.3 µM), most hits filed as inhibitors. actives 0.28% (n = 200,000). AID 1379, 2008; further: nearly all actives have a fitted effect of over 60% in size
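Inhibition of Kinase-Glo luciferase light generation was assessed at 10 uM ATP in pH 7.2 imidazole buffer, with luminescence measured after eight minutes at ambient temperature.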
SMN2 splice up: qHTS Assay for Enhancers of SMN2 Splice Variant Expression; AID 1458, 2008; actives 2.8% (n = 210,000); HEK293 SMN2-luciferase splicing reporter, luminescence, 30-36 h; Potency, µM (series often up to 46.1 µM), usual class: activators; further: nearly all actives have a fitted effect of over 55% in size
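qHTS luciferase splicing reporter: luminescence rises when SMN2 exon 7 is included in transfected HEK293 cells. Compound exposure lasted 30-36 h at 37C, with 4.5 mM final sodium butyrate as control, followed by a ONE-Glo read.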
ELG1 genotox: qHTS screen for small molecules that induce genotoxicity in human embryonic kidney (HEK293T) cells expressing luciferase-tagged ELG1; HEK293T ELG1-luciferase reporter, luminescence, 16 h; AID 504466, 2011; Potency, µM (top dose mostly 46 µM), hits mostly activators; actives 1.3% (n = 330,000); further: nearly all actives have a fitted effect of over 60% in size
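HEK293T cells expressing luciferase-tagged ELG1 were exposed to compound or DMSO vehicle for 16 hr at 37 °C and 5% CO2. Luciferase activity was then measured with ONE-Glo after 30 min at room temperature.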
Rab9 prom act: qHTS Assay for Rab9 Promoter Activators; Huh7 Rab9 promoter-luciferase reporter, luminescence, 24 h; Potency, µM (doses to about 9.22 µM), hits mostly activators; actives 2.8% (n = 320,000); AID 485297, 2010; further: nearly all actives have a fitted effect of over 60% in size
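Quantitative HTS format; Huh7 Rab9-luciferase reporter cells (1500/well) receive compound 2 h post-plating, incubate 24 h at 37 °C, then get luciferase reagent for 10 min before luminescence reading.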
NPC1 prom act: qHTS Assay for NPC1 Promoter Activators; Huh7 NPC1 promoter luciferase reporter, 24 h; AID 485313, 2010; Potency, µM (highest dose often 9.22 µM), usual class: activators; actives 2.4% (n = 320,000); further: nearly all actives have a fitted effect of over 60% in size
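Compounds in DMSO were transferred onto Huh7 NPC1-luciferase reporter cells pre-incubated 2 h; after 24 h at 37 °C, Amplite reagent was dispensed and luminescence recorded 10 min later.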
Hits are given with their value; i = inactive; ? = inconclusive; nt = no result shown; [ ] = remark or other dose. The call rests on the fitted dose curve; in most records, active means well fitted curve in the direction sought with a large enough effect; inconclusive means small, poorly fitted or top-dose-only effect, or another doubt; inactive means no such curve, though single readings can be large; an effect the other way counts as inactive or inconclusive.

SMILES	FLuc counter	Luc counter	SMN2 splice up	ELG1 genotox	Rab9 prom act	NPC1 prom act
COc1ccc(-c2cc(C(F)(F)F)nc(SCC(=O)NCc3ccco3)n2)cc1OC	i	i	i	i	i	i
CCOC(=O)c1ccc(NC(=O)c2ccc3c(c2)C(=O)N(CC2CCCO2)C3=O)cc1 (centres undefined)	i	nt	nt	i	i	i
COc1cc(/C=C/C(=O)OCC(=O)Nc2cc(S(=O)(=O)N(C)C)ccc2Cl)ccc1O	?	nt	nt	i	i	i
CCOc1ccccc1Oc1ncnc2c1oc1ccccc12	i	nt	nt	nt	nt	nt
CC(=O)NC(CSC(CC(=O)c1ccco1)c1ccc(C)cc1)C(=O)O (centres undefined)	4.3µM	i	i	?	?	i
O=C(O/N=C/c1ccc(Cl)cc1)C1CCCCC1	2.69µM	nt	nt	i	i	i
CC(=O)NNc1ncnc2ccccc12	i	i	i	i	i	i
Cc1nnc(C)n1/N=C/c1cccc([N+](=O)[O-])c1	i	i	i	i	i	i
O=C(/C=C/c1ccco1)Nc1nc(-c2ccccc2)cs1	4.78µM	i	11.2µM	i	2.51µM	2.82µM
COc1ccc(CCNC(=O)c2cccc3ccccc23)cc1OC	i	nt	nt	i	i	i
Cc1cccc(C)c1Nc1nc2ccccc2o1	i	i	i	i	i	i
O=C(Nc1cccnc1)c1cc2cc(Br)ccc2o1	1.2µM	nt	nt	5.2µM	?	2.5µM
COc1ccc2oc(=O)c(C(=O)NC3CCCCCC3)cc2c1	15.1µM	nt	nt	?	i	i
Cc1cccc(NC(=O)CSCC(=O)N(C)Cc2c(F)cccc2Cl)c1	i	nt	nt	i	i	i
COCc1cc(=O)n2c(-c3ccc(C)cc3)n[nH]c2n1	9.5µM	i	?	i	i	i
O=C(O)c1nccnc1C(=O)Nc1ccccc1-c1ccccc1	i	nt	nt	i	i	i
O=C(Nc1cccc(Cl)c1Cl)c1ccc(-c2ccccc2)cc1	?	i	?	?	?	2.5µM
COc1ccc(-c2cn3c4c(sc3n2)CCCC4)cc1	0.21µM	i	1.3µM	?	0.5µM	1µM
O=c1nc(Nc2ccccc2)oc2ccccc12	17µM	nt	nt	?	?	2.8µM
COc1ccc(NC(=O)CN(c2ccc(F)cc2)S(=O)(=O)c2ccccc2)c(OC)c1	i	nt	nt	i	i	i
O=C(Nc1cc([N+](=O)[O-])ccc1Cl)c1ccc2c(c1)OCO2	i	i	i	i	i	i
CC1CCc2c(C(=O)Nc3ccc(OC(F)(F)F)cc3)csc2C1 (centres undefined)	i	i	i	i	i	i
O=C(CNc1cccc(S(=O)(=O)N2CCCC2)c1)Nc1cccc(C(F)(F)F)c1	nt	nt	nt	i	nt	nt
CN(C(=O)CSc1nnc(-c2cccnc2)o1)C1CCCCC1	i	nt	nt	i	i	i
CC(C)(C)OC(=O)N1CCC(c2cc(=O)n3[nH]c(-c4ccc(Cl)cc4)cc3n2)CC1	i	i	i	i	i	i
SMILES	FLuc counter	Luc counter	SMN2 splice up	ELG1 genotox	Rab9 prom act	NPC1 prom act
COc1cccc(C(=O)Nc2nc3nc(C)c(C)c(=O)n3[nH]2)c1	?	nt	i	nt	nt	nt
COc1ccc(-c2csc(-c3ccc(C(=O)O)cc3)n2)cc1	0.95µM	i	2µM	i	0.13µM	0.32µM
C=CCSc1nc2ccsc2c(=O)n1-c1cccnc1	i	i	i	i	i	i
COC(=O)CCC(=O)c1oc2ccccc2c1N	21.3µM	i	i	?	i	i
Cc1ccc(/C=N\NC(=O)c2ccc3c(c2)OCO3)o1	24µM	nt	nt	?	?	?
O=C(Nc1ccc(-c2nc3cc(Cl)ccc3o2)cc1)C1CCCO1 (centres undefined)	1.2µM	i	2.8µM	18µM	0.5µM	0.79µM
O=C(NCCOc1ccc(Cl)cc1)c1ccc2c(c1)OCCO2	8.49µM	nt	nt	?	3.55µM	3.16µM
CCCN1CCC(=O)N([C@H](CSc2ccc(OC)cc2)CC(C)C)CC1	15µM	nt	nt	?	?	?
COc1ccccc1C1C(C(C)=O)=C(O)C(=O)N1c1ccc(O)cc1 (centres undefined)	i	nt	nt	i	i	i
CC(=O)OC1C(=O)[C@@]2(C)C(O)CC3OC[C@]3(OC(C)=O)C2C(OC(=O)c2ccccc2)[C@]2(O)CC(OC(=O)C(O)C(NC(=O)c3ccccc3)c3ccccc3)C(C)=C1C2(C)C (some centres undefined)	nt	i	i	nt	nt	nt
C=CCc1c(C)nc(-c2ccccc2)nc1N/N=C/c1ccccc1	9.53µM	i	i	i	i	i
c1cncc(-c2nc(-c3ccc4c(c3)OCO4)cs2)c1	4.78µM	i	nt	?	1.58µM	2.82µM
COc1cc(C(C)=O)ccc1OCC(=O)OCC(=O)c1cc(C)n(CC2CCCO2)c1C (centres undefined)	?	nt	nt	i	i	i
O=C(/C=C/c1ccc(Cl)c(Cl)c1)NCCCn1ccnc1	?	nt	nt	i	i	i
CC1CC(C)CN(S(=O)(=O)c2ccc(NC(=O)[C@@H]3CCCN3C(=O)c3cccs3)cc2)C1 (some centres undefined)	i	nt	nt	i	i	i
Cc1csc(SCc2nnc(-c3ccc(Cl)cc3)o2)n1	7.57µM	i	?	10.3µM	2.82µM	2.82µM
COC(=O)c1ccccc1NC(=O)CSc1nc2ccccc2nc1Cc1ccc(F)cc1	i	nt	nt	nt	nt	nt
Cn1c(N)c(C(=O)c2cc(-c3ccccc3)nc3ccccc23)c(=O)n(C)c1=O	5.4µM	i	11µM	?	i	i
O=C(/C=C/c1ccc2c(c1)OCO2)c1ccc(F)cc1	4.26µM	i	i	i	i	i
O=C(Nc1nc2c(s1)CCc1ccccc1-2)c1cccs1	13µM	i	i	i	?	?
COC(=O)CCC(=O)c1oc2ccccc2c1NC(=O)CCCN1C(=O)c2ccccc2C1=O	i	i	i	i	i	i
C(=N\n1cnnc1)/c1ccc(OCc2cccc3ccccc23)cc1	?	i	14µM	?	?	?
CCOc1ccc(NC(=O)CC2CC(C)(C)OC2=O)cc1 (centres undefined)	i	i	i	i	i	i
CC(=O)c1ccc(N2CCN(C(=O)c3cc(-c4cccnc4)nc4ccc(Br)cc34)CC2)cc1	11µM	i	i	i	i	i
CCc1cc(C(=O)Nc2sc(C)c(CC)c2C#N)no1	15µM	nt	i	nt	nt	nt
SMILES	FLuc counter	Luc counter	SMN2 splice up	ELG1 genotox	Rab9 prom act	NPC1 prom act
O=C(Nc1ccc2oc(-c3ccccc3)nc2c1)C1CCCO1 (centres undefined)	7.6µM	i	11µM	18µM	2.8µM	2.2µM
CCn1c(CCc2ccccc2)nc2ccccc21	17µM	nt	nt	i	i	i
CCOc1ccc(NC(=O)n2ncc3c(C)cccc32)cc1	1.3µM	nt	nt	?	1.4µM	0.45µM
Nc1nc(N)nc(COc2ccccc2)n1	?	?	11.2µM	?	4.47µM	?
CCn1cc(S(=O)(=O)c2ccc(OC)cc2)c(=O)c2cc(F)c(N3CCC(C)CC3)cc21	i	nt	nt	nt	nt	nt
CCc1ccc(N(CC(=O)NC(C)C)C(=O)CCC(=O)Nc2nccs2)cc1	i	nt	nt	i	i[1.84 µM]	i
Cc1cc(C)n(CCc2nc(-c3ccc(F)cc3)cs2)n1	i	i	nt	i	i	i
